Among the data in PubChem BioAssay AID488969 (Vanderbilt High Throughput Screening Facility, 2010) are z-score values, retold here.

Over roughly 110,000 compounds, “z-score” has its median near -0.1; the highest 2% begin near 2. The sample holds the highest values, similar compounds and a random draw of the others, so the mix is not that of the screen. Activity calls are given as the source filed them.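 The calls were made as follows: active = z-score in the third read window above 3 or below -3; inactive = the rest.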

In the assay the target is Metabotropic glutamate receptor 8 (Rattus norvegicus) (UniProt P70579). The experiment in a line: mGluR8 Gi/Go-coupled signaling modulation – cell-based, rat, thallium flux, HTS, primary screen (AID 488969). The note with it: HEK293 rat mGluR8, GIRK (G protein-gated inwardly rectifying potassium channel) thallium flux, FluoZin2; at 10 µM; stronger effect = higher value; submaximal glutamate (EC20) added with thallium.
Sequence of Metabotropic glutamate receptor 8 (Rattus norvegicus) (P70579 whole entry, looked up): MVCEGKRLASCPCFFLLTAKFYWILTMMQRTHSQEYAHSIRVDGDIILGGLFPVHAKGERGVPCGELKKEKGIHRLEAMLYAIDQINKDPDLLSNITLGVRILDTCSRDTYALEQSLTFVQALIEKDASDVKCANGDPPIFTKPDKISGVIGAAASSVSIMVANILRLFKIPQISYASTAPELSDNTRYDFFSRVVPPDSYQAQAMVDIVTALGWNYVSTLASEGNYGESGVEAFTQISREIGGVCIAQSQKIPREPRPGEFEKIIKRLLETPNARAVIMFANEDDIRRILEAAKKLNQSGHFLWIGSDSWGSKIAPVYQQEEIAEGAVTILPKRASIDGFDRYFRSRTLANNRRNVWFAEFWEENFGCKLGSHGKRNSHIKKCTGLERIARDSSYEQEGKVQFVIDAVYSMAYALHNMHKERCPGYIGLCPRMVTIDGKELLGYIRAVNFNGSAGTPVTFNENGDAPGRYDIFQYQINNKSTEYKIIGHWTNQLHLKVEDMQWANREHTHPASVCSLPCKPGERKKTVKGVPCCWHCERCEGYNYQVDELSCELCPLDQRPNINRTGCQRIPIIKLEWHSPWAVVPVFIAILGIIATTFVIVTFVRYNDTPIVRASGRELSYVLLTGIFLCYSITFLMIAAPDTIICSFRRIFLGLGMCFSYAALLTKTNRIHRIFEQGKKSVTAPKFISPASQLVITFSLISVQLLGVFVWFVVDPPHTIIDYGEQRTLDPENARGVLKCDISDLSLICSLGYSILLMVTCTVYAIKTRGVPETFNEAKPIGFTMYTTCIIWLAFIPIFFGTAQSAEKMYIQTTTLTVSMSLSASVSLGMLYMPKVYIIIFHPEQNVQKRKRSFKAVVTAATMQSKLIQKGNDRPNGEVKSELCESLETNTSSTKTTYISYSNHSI
Regarding `COc1ccc(OCc2nc3ccc(S(=O)(=O)Nc4ccccc4Cl)cc3[nH]2)cc1`, the z-score stood at -0.822.

The compound `CCOC(=O)c1sc(NC(=O)COC(=O)c2ccco2)nc1C` came in with a z-score of 0.0458.

`CCC(CC)C(=O)N1CCN(Cc2ccc3c(c2)OCO3)CC1`: the z-score was found to be -0.17.

Take `CCC/C(O)=C1\C(=O)CC(c2ccccc2)CC1=NC` (stereo not given): the z-score was -0.23.

For the compound `O=C(/C=C/c1ccccc1)/C=C/c1ccccc1`, the z-score was found to be -0.389.

For the compound `CC(C)(C)S(=O)(=O)c1nc2ccccc2s1`, the z-score was 0.279.

As for `OC(COCc1ccccc1)CN1CCN(c2ccccc2)CC1` (stereo not given), the z-score is 0.802.

`CC1(C)C2CC=C(/C=N/NC(=O)c3ccc(Cl)cc3)C1C2` (stereo not given) displayed a z-score of 0.355.

`COc1ccc(-c2noc(-c3ccccc3C(=O)Nc3cccnc3)n2)cc1OC` had a z-score of 0.205.

As to `Clc1ccc(N=c2ssnc2Cl)cc1`, the z-score was -0.0573.

`CC(C)(C)c1ccc(CSc2nnc(-c3ccccn3)n2Cc2ccco2)cc1`: the z-score was -0.295.

Consider `O=S(=O)(Cc1ccccc1Cl)Nc1ccccn1`, for which the z-score was 1.91.

`Cc1ccc(SCCC(=O)Nc2ccc(Br)c(C)c2)cc1` had a z-score of -0.0218.

Consider `CCOC(=O)c1c(C)[nH]c2c1cc(O)c1ccccc12`, for which the z-score is 4.58 (active).

`CN(CC(=O)Nc1cccnc1)S(=O)(=O)c1ccccc1`: the z-score is -0.0827.

Compound `CC(C)CNC(=S)Nc1ccc(Oc2ccccc2)cc1` showed a z-score of 2.69.

Consider `CC(=O)OCC(=O)Nc1ccc(N=Nc2ccccc2)cc1`, for which the z-score amounted to 0.277.

Regarding `O=C1CCC(/C=C/c2ccccc2)=NN1Cc1ccc(Cl)c(Cl)c1`, the z-score is 13.4 (active).

As for `O=C(Nc1nnc(-c2cccs2)o1)c1cccc(Oc2ccccc2)c1`, the z-score was 14 (active).

For `CC(C)COC(=O)c1cccc2c1-c1ccccc1/C2=N\O`, the z-score is -0.108.

Regarding `O=C(NCC(=O)N(Cc1cccs1)C(C(=O)NC1CCCCC1)c1ccco1)c1ccco1` (stereo not given), the z-score stood at 2.96.

On to `CSc1nnc(CSc2cc(C)nc(N(C)C)n2)o1`, for which the z-score is -0.325.

On to `Cc1scc(C(=O)N/N=C/c2ccco2)c1C`, for which the z-score is -0.0599.

On to `CCOc1ccccc1NC(=O)Cc1c(F)cccc1Cl`, for which the z-score is -0.491.

`O=C(CC(NC(=O)c1ccccc1)c1ccccc1)Nc1cccc2ccccc12` (stereo not given) gave a z-score of -0.0391.

In the case of `CN1C2C=C3C(C#N)=C(N)C(C#N)(C#N)[C@@H](c4cccc(F)c4)[C@@H]3C1CC2` (stereo not given in full), the z-score was 1.32.

As to `CCOC(=O)C1CCc2sc(N)c(C#N)c21` (stereo not given), the z-score stood at 2.38.

With `Cc1ccc(/C=C/C(=O)c2ccc(C)cc2)cc1`, the z-score came to 0.025.

For the compound `O=C(CN1CCCC1)NC12CC3CC(CC(C3)C1)C2`, the z-score was -0.0651.

On to `O=C(NN1c2ccccc2CCc2ccccc21)c1ccccc1Br`, for which the z-score was -0.0618.

Take `CC1=C/C(=N\OS(=O)(=O)c2ccccc2)C(C)=CC1=O`: the z-score was -0.189.

With `Cc1ccc(NC(=O)c2ccc(OC(=O)COc3ccc(Cl)cc3C)cc2)cc1`, the z-score is -0.069.

For `O=C(Nc1nc2ccccc2s1)C1CC(=O)N(c2ccc(Br)cc2)C1` (stereo not given), the z-score is 0.374.

Turning to `CC1=NN(C(=O)c2ccc(C)cc2)C(O)(C(F)(F)OC(F)(F)F)C1` (stereo not given), the z-score came to -0.0203.

For the compound `CCc1cccc(NC(=O)CSC2=NS(=O)(=O)c3ccccc32)c1`, the z-score was 3.52 (active).

In the case of `Cc1cccc(C)c1NC(=O)C(NC(=O)c1ccccn1)c1ccccc1[N+](=O)[O-]` (stereo not given), the z-score is 0.95.

For the compound `CC(C)Oc1ccc(Cc2cnc(N)nc2N)cc1`, the z-score was 1.03.

As for `Nc1nc(SCC(=O)N2CCCC2)[nH]c(=O)c1NC(=O)c1ccco1`, the z-score is 0.975.

`COc1cc(NC(=O)CS(=O)(=O)c2ccccc2)cc(OC)c1OC` had a z-score of 1.2.

Compound `Nc1ccc(C(=O)Nc2nc3ccccc3s2)cc1` gave a z-score of -0.363.

In the case of `O=[N+]([O-])c1ccc(O)c(/C=N/n2cnc3ccccc32)c1`, the z-score is -0.812.

With `CC1=C(C(=O)OCC2CCCO2)C(c2ccc(C)o2)C2=C(CC(c3ccc(F)cc3)CC2=O)N1` (stereo not given), the z-score was -3.31 (active).

With `CC(C)c1nc(N2CCOCC2)c(C#N)c2c1CCCC2`, the z-score was 6.82 (active).

On to `S=C(NCc1ccccc1)NCc1ccccc1`, for which the z-score was 0.346.

As for `CSC(=NC(C)c1ccccc1)NS(=O)(=O)c1cccs1` (stereo not given), the z-score was 0.148.

Regarding `Cc1ccc(/C=C/S(=O)(=O)N2CCC(C(=O)O)CC2)cc1`, the z-score is -0.628.

`CCC(=O)Nc1ccc(Cl)c(NC(=O)C(C)C)c1`: the z-score was 0.418.

The compound `CCCCC(=O)Nc1ccc(C(=O)NNC(=S)NC(=O)c2cccs2)cc1` had a z-score of 0.439.

In turn, `CCOC(=O)C1=C(c2ccccc2)OC(N)=C(C#N)C1C1CCCCC1` (stereo not given) returned a z-score of -0.435.

As to `COc1ccc(N=c2oc3cc(O)ccc3cc2C(=O)NCC2CCCO2)c(OC)c1` (stereo not given), the z-score is -0.403.

For `CC1CCCC(NC(=S)Nc2ccc(SC(F)F)cc2)C1C` (stereo not given), the z-score is 4.36 (active).

`COc1ccc2nc(C)cc(SCC(=O)N/N=C/c3ccccc3)c2c1`: the z-score is 0.834.

For the compound `C=COCCNC(=O)Nc1ccc(Cl)cc1Cl`, the z-score is 0.104.

The compound `O=[N+]([O-])c1ccc(N2CCN(S(=O)(=O)c3ccc(Cl)cc3)CC2)cc1NCC1CCCO1` (stereo not given) returned a z-score of -0.211.

`Cc1ccc2cccc(NC(=S)NC(=O)c3ccccc3)c2n1` had a z-score of 1.02.

Regarding `Cc1nn(-c2ccccc2)c(Cl)c1/C=N/NC(=O)C1COc2ccccc2O1` (stereo not given), the z-score is -0.169.

As for `O=C(N/N=C/c1cccs1)C1COc2ccccc2O1` (stereo not given), the z-score is 0.238.

Compound `CC(=O)N1CCN(c2ccc(NCc3ccc(C(C)C)cc3)cc2)CC1` had a z-score of 2.03.

Turning to `CCOc1cc(-c2conc2N)cc(OCC)c1OCC`, the z-score was 0.888.

`CCN(CC)CCCn1c(C)cc2c(c1=O)C(c1cccc(Cl)c1)C(C#N)=C(N)O2` (stereo not given) registered a z-score of 2.38.
